{
  "source": "PubChem BioAssay AID1224858",
  "about": "(National Center for Advancing Translational Sciences (NCATS), 2016)",
  "note": "Records with an inconclusive call do not appear. A number with no mark means an inactive call. Calls of active or inactive are those of the source. Calls follow the shape of the dose curve; as a rule, active = well fitted inhibition curve with a large enough effect; inconclusive = small, poorly fitted or top-dose-only effect; inactive = no such curve, though single readings can be large or run the other way.",
  "data": [
    {"test": "Confirmation assay for measurement of the activity of small molecule inhibitors on Zika virus induced Caspase-3 activity in human astrocytes", "conditions": "ZIKV-induced caspase-3/7 luminescence, 6 h; series mostly up to 46.1 µM; activity, negative = inhibition: at the top concentration", "text": "National Center for Advancing Translational Sciences [NCATS] Johns Hopkins University School of Medicine Florida State University Assay Overview: Increase in the Caspase-3 activity indicates an activation of apoptosis cell death pathway caused by Zika virus infection in certain types of neuronal cells including human neural progenitor cells (hNPCs), astrocytes, and astrocytoma cell line (SNB-19). This cell-based caspase-3 activity assay measures the increased caspase-3 activity in the human astrocytes after a 6-hour Zika virus infection with a luminescence readout. A decrease in the luminescence signal in this assay by small molecule treatment indicates an inhibitory effect of that small molecule on the Zika virus induced caspase-3 activity that may correlate with its effect on reduction of Zika virus caused cell death.\nAssay Protocol Summary: The medium for astrocytes contains AM basal medium (ScienCell, Cat.# 1801), AGS (ScienCell, Cat.# 1801), 10% FBS, and 1% Pen/Strep. A Caspase-Glo 3/7 assay kit (catalog number G8092; Promega, Madison, WI) was used to detect caspase-3 activity induced by Zika virus infection in human cells. The reagent mixture was reconstituted as described in the protocol from the manufacturer. Polystyrene tissue culture treated and PDL coated white plates were obtained from Greiner Bio-One (Monroe, NC). Cells were seeded in 384- or 1536-well assay plates and cultured at 37 C with 5% CO2 for 16 to 20 hours. The typical cell seeding density in the 1536-well plate assay is 350 cells/well in 3 ul medium for astrocytes in tissue culture treated plates. Compounds were added to cells and incubated for one hour before addition of ZIKV solution to cells (2 FFU/cell). After incubation at 37 C with 5% CO2 for 6 hours, the reagent mixture of Caspase-Glo 3/7 assay kit was added to each well, followed by incubation at room temperature for 30 minutes. The luminescence intensity of the assay plates was measured using a ViewLux plate reader (PerkinElmer). Data were normalized by using the cell-containing wells without ZIKV as a negative control (0% induction of caspase 3/7 activity) and wells containing ZIKV infected cells (Caspase-3 activity induced) as a positive control (100% induction of caspase 3 activity). The percentage inhibitions of the increased Caspase-3 activity by small molecule inhibitors were then calculated.", "units": {"activity, negative = inhibition": "%"}, "values": [
      {"compound": "COP(=S)(OC)SCN1C(=O)c2ccccc2C1=O", "activity, negative = inhibition": 11.5},
      {"compound": "O=C1C=CC[C@@H]2[C@H]3CCCN4CCC[C@@H](CN12)[C@@H]34", "activity, negative = inhibition": 6.06},
      {"compound": "O=C1CCC[C@@H]2[C@H]3CCCN4CCC[C@@H](CN12)[C@@H]34", "activity, negative = inhibition": -2.18},
      {"compound": "CC(C)[N+](C)(CCC(C(N)=O)(c1ccccc1)c1ccccc1)C(C)C", "activity, negative = inhibition": 3.8},
      {"compound": "Cc1ccc([N+](=O)[O-])[c]2c1[O][Hg]2", "Potency": "7.74 µM (active)"},
      {"compound": "O=S(=O)(CC1CS1)c1ccc(Oc2ccccc2)cc1", "note": "(stereo not drawn)", "activity, negative = inhibition": -16.3},
      {"compound": "COC1(CS(=O)c2ccccc2)CCN(CCc2c[nH]c3ccc(F)cc23)CC1", "note": "(stereo not drawn)", "activity, negative = inhibition": 21.6},
      {"compound": "CC(O)CN1CCN(CC(=O)[O-])CCN(CC(=O)[O-])CCN(CC(=O)[O-])CC1.[Gd+3]", "note": "(stereo not drawn)", "activity, negative = inhibition": 16.8},
      {"compound": "CC(C)N[C@@H]1CCn2c(=O)[nH]c3cccc(c32)[C@@H]1O", "activity, negative = inhibition": -6.93},
      {"compound": "Oc1ccc([C@H]2CNCc3c2ccc(O)c3O)cc1O", "activity, negative = inhibition": -21.6},
      {"compound": "CC(C)[C@H]1C(=O)N[C@H](CO)Cc2c[nH]c3cccc(c23)N1C", "activity, negative = inhibition": -6.86},
      {"compound": "O=c1c2ccccc2[se]n1-c1ccccc1", "Potency": "7.74 µM (active)"},
      {"compound": "O=C(Nc1ccc(Br)cc1)c1cc(Br)cc(Br)c1O", "Potency": "6.15 µM (active)"}
    ]}
  ]
}
